According to ChEMBL document CHEMBL3988442, “University of Dundee, Small-Polar-MMV Screening Library” (2021):
About 300 (0.45%) of roughly 67,000 compounds showed an effect of 50% or more. What follows is part of a selection rich in strong results, with near analogues and random picks from the rest.

biological target: Polyketide synthase Pks13 (Mycobacterium tuberculosis (strain ATCC 25618 / H37Rv)) (UniProt I6X8D2); test: Mycobacterium tuberculosis Polyketide synthase 13 Thioesterase (PKS13); assay type: functional; design: scale not given: in the data most compounds retested in dose-response had high values; conditions: 30 µM
Sequence (I6X8D2 whole entry): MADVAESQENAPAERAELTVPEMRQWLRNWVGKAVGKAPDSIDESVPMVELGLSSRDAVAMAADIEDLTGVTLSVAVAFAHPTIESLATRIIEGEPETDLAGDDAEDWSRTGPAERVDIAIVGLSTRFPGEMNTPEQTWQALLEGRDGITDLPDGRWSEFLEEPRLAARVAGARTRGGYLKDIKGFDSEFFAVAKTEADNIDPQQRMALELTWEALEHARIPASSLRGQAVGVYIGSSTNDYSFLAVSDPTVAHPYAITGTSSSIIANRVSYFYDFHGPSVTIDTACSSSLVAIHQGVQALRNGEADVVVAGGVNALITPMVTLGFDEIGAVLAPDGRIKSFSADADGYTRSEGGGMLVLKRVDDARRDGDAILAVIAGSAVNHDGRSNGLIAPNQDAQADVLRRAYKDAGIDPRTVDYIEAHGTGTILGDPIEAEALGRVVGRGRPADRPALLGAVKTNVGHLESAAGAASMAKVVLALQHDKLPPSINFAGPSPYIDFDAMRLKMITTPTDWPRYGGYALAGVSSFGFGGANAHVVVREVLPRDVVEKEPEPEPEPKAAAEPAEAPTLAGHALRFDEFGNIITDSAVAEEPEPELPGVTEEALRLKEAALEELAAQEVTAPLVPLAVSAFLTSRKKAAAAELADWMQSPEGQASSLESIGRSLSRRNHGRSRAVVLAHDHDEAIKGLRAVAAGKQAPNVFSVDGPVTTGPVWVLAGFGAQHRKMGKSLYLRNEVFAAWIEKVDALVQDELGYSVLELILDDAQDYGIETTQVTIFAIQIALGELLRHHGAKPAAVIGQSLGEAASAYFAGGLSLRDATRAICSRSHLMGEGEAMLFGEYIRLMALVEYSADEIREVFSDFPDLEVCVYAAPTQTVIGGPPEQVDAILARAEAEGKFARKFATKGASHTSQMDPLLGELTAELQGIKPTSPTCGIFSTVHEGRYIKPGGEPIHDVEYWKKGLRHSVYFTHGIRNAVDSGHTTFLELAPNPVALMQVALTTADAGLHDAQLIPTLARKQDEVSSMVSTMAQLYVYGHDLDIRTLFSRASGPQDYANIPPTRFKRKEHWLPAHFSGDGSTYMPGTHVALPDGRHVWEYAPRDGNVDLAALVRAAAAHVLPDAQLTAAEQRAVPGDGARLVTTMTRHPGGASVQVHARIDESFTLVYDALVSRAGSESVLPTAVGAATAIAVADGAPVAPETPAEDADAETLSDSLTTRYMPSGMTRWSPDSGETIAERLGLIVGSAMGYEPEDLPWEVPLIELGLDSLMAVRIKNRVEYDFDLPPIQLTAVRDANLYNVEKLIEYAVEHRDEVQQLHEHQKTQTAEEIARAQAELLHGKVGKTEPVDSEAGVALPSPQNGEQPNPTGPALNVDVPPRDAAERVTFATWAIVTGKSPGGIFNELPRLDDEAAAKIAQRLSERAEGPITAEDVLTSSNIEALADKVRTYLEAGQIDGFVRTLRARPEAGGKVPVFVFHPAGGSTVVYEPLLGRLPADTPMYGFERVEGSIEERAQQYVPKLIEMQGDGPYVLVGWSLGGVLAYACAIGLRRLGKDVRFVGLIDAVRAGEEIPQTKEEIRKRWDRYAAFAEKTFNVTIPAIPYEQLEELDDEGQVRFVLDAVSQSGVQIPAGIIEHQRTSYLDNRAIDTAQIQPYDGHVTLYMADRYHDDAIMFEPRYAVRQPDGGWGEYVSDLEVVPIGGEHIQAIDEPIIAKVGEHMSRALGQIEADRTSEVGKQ

SMILES | Percent Effect [%]
CN(C)C[C@@H]1CN(C(=O)c2cc(F)ccc2F)C[C@@H]1CO | -27.8
NC(=O)c1cc(-c2cccc(C(=O)O)c2)cs1 | -10.7
Cn1nc(C2CCCN(Cc3ccccc3)C2)c2nccnc21 (stereo unspecified) | 3.08
CC(=O)N1C[C@H]2CN(CC3CC3)C(=O)[C@H]2C1 | -18.6
CS(=O)(=O)N1CCO[C@@H]2CN(C(=O)C3CC(F)(F)C3)C[C@@H]2C1 | -14.3
Cn1ccnc1CN1C[C@H](N2CCOCC2)[C@@H]2OCCC[C@@H]21 | -10.5
Cn1cc(I)c(C(=O)NCCCn2cc(Br)cn2)n1 | 55
NC(=O)CCSc1ccccc1NCc1ccc(Cl)s1 | 75.8
Cc1ccc([C@]2(O)CC[C@H]3CN(Cc4cccc(Cl)c4Cl)C[C@H]32)nc1 | -77.5
Cc1noc([C@@]23CCO[C@@H]2CCN(Cc2scnc2C)C3)n1 | -8.64
CCS(=O)(=O)NC[C@]12COC[C@H]1CN(Cc1cccc(OC)c1)C2 | -39.6
COc1ccc(NC(C)C(=O)N2CCN(c3ccccc3)CC2)cn1 (stereo unspecified) | 31.4
CCOc1cc(/C=C/c2ncc(C(=O)O)s2)cc(Br)c1O | 59.8
CCN1C(=O)C[C@@H]2[C@@H]1CCN2S(=O)(=O)c1ccc(OC)cc1 | -42.1
CSc1ccc2cc(CN(C)CCCN(C)C)c(=O)[nH]c2c1 | 6.22
CCN1CC(C(=O)N2CCN(c3nsc4ccccc34)CC2)CCC1=O (stereo unspecified) | 105

SMILES | Percent Effect [%]
Cc1cccc(CN2C(=O)CC[C@@H]3[C@H]2CCN3Cc2nccn2C)n1 | -58.5
COc1ccccc1-n1c(C)cc(CNC(=O)NC(C)C)c1C | 0.233
Cc1nc2c(Nc3ccc(C#N)cc3)nc(N)nc2n1C | 18.1
NC(=O)C1CCCN1C(=O)c1cc(C2CC2)nc2ccc(F)cc12 (stereo unspecified) | -9.51
O=C1CC(c2ccc(F)c(F)c2)c2snc(C(=O)O)c2N1 (stereo unspecified) | 68.8
CN1CCN(C(=O)[C@H]2C[C@@H]3CN(c4ncc(F)cn4)C[C@@H]3N2C)CC1 | -4.39
CS(=O)(=O)N[C@@H]1CN(Cc2ccccc2)C[C@@H]2CCCO[C@@H]21 | -27.1
Cn1ccc(C(=O)N2CCN(c3ncccn3)CC2)cc1=O | 11.1
CCOc1cc(C(=O)n2cc(C)cn2)cc(OCC)c1OCC | 53.3
Cc1ccc(CN2CC[C@H]3OCC[C@@H](C(=O)N4CCCCO4)[C@@H]3C2)o1 | 16.9
O=C(C1CC1)N1CC[C@H]2C(=O)N(c3ccsc3)CCO[C@H]2C1 | -24.6
CCc1nc(Cn2c(=O)c3c(C(F)(F)F)cc(C)nc3n2C)no1 | 9.67
CC(=O)N1CCC(NC(=O)c2cc(Cl)ccc2-n2cnnn2)CC1 | -14.8
Cc1ncc2c(n1)CN(Cc1nc3ccccc3o1)CC2 | -1.34
O=C1C[C@H]2CC[C@@H](CN1)N2C1CCSCC1 | -1.94
